The results in this text go back to the supplement of paper PMC13380429.

For experiment [1], the system named is Vero E6 infected with SARS-CoV-2. As to the kind of experiment: morphology score (similarity to uninfected cells); higher = more like uninfected cells. Particulars: 24 h.
For experiment [2] the test system is unchanged. As to the kind of experiment: SARS-CoV-2 infection rate relative to infected DMSO; higher = more infection, active = 60 or less. Particulars: 24 h.

Each structure is given as a SMILES string.

The compound `CCOc1ccccc1-n1c(C(C)N2CCN(C(=O)COc3ccc(Cl)cc3)CC2)nc2ccccc2c1=O` (stereo not given) [erastin] (0.833333 µM) displayed a morphology score in experiment [1] of -0.0506. Also, in experiment [2], the SARS-CoV-2 infection rate is 86% (inactive).

Compound `CNC[C@H](O)c1ccc(O)c(O)c1` [epinephrine] (10 µM) displayed a morphology score in experiment [1] of 0.0378. Further, in experiment [2], the SARS-CoV-2 infection rate was 104% (inactive).

`CN1CCN(c2ccc3nc(-c4c(N)c5c(F)cccc5[nH]c4=O)[nH]c3c2)CC1` [dovitinib] (10 µM) showed a morphology score in experiment [1] of -0.00197. For the same compound, in experiment [2], the SARS-CoV-2 infection rate is 102% (inactive).

In turn, `CC(=O)[C@@]12O[C@](C)(c3ccccc3)O[C@@H]1C[C@H]1[C@@H]3CCC4=CC(=O)CC[C@]4(C)[C@H]3CC[C@@]12C` [algestone-acetophenide] (10 µM) returned a morphology score in experiment [1] of 0.363. For the same compound, in experiment [2], the SARS-CoV-2 infection rate is 88.5% (inactive).

As to `O=C1N[C@@H]2[C@@H](O)[C@@H](O)[C@H](O)[C@@H](CO)N2C1=O` [kifunensine] (10 µM), the morphology score in experiment [1] is 0.19. Further, the SARS-CoV-2 infection rate in experiment [2] is 94% (inactive).

Compound `NC(Cc1ccc(I)cc1)C(=O)O` (stereo in doubt) [4-iodo-L-phenylalanine] (10 µM) yielded a morphology score in experiment [1] of 0.202. For the same compound, the SARS-CoV-2 infection rate in experiment [2] is 105% (inactive).

Turning to `NC(=O)c1[nH]cnc1O` (10 µM), the morphology score in experiment [1] is -0.0334. The SARS-CoV-2 infection rate in experiment [2] is 107% (inactive).

With `CCCCC#Cc1nc(NC)c2ncn([C@@H]3O[C@H](CO)[C@@H](O)[C@H]3O)c2n1` (10 µM), the morphology score in experiment [1] worked out at 0.143. Also, the SARS-CoV-2 infection rate in experiment [2] was 96% (inactive).

Turning to `CCCCCCCC/C=C\CCCCCCCC(=O)NCCO` [oleoylethanolamide] (10 µM), in experiment [1], the morphology score amounted to 0.0636. Besides, the SARS-CoV-2 infection rate in experiment [2] was 102% (inactive).

In the case of `Cc1cc(C)c(Nc2ccnc(Nc3ccc(C#N)cc3)n2)c(C)c1` [dapivirine] (0.833333 µM), the morphology score in experiment [1] was 0.07. Further, in experiment [2], the SARS-CoV-2 infection rate is 114% (inactive).
